The campaign covered roughly 50,000 compounds. About 800 (1.6%) showed an effect of 50% or more. The list comes from a sample in which strong results are over-represented; it also holds similar structures and randomly drawn compounds.
target: Bcl-2-like protein 10 (Homo sapiens) (UniProt Q9HD36); test: TR3 peptide-Bcl-B binding displacers, biochemical primary FP assay, phenotype converters (AID 1240); conditions: GST-Bcl-B / FITC-TR3 peptide fluorescence polarization; stronger effect = higher value; compound at 3.75 mg/L;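 also: 0% = Bcl-B with tracer peptide and DMSO and 100% = tracer peptide lacking Bcl-B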
Sequence (Q9HD36 whole entry, looked up): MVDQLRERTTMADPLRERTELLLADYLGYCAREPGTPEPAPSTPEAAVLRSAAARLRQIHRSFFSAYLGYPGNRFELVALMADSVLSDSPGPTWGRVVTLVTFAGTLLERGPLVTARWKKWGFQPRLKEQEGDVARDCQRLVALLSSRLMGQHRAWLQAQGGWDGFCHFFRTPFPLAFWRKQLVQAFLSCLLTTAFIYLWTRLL

Structure (SMILES)	displacement [%]
Fc1ccc(-c2noc(-c3ccc(Cl)cc3)n2)cc1	-6.4
O=S(=O)(c1ccc2ccccc2c1)N1CCC(Cc2ccccc2)CC1	-21.4
CCOc1cc(OCC)cc(C(=O)Nc2ccc3oc(-c4ccc(OC)cc4)nc3c2)c1	4.2
COc1ccc(NC2(c3ccccc3)C(=O)c3c(Cl)c(Cl)c(Cl)c(Cl)c3C2=O)cc1	4.4
O=C1/C(=C\c2ccc3c(c2)OCO3)SC(=S)N1C1CCS(=O)(=O)C1 (stereo not drawn)	106
Cc1ccc(N2C(=O)c3ccc(C(=O)O)cc3C2=O)nc1	-10.6
O=C(COc1ccc2ccccc2c1)Nc1cc([N+](=O)[O-])ccc1F	29.5
COC(=O)c1c(C)oc2ccc(OCc3c(F)cccc3Cl)cc12	91
Cc1ccc(N2C(=O)NC(=O)/C(=C/c3ccc(-c4ccc(F)cc4)o3)C2=O)cc1	40.5
Cc1ccc(S(=O)(=O)Nc2ccc(S(=O)(=O)N3CCCCC3)cc2)cc1[N+](=O)[O-]	-4
COc1ccc(/C=C2\SC(=S)N(c3ccc(F)cc3)C2=O)cc1OC	105
CC(C)c1ccc(N2C(=O)NC(=O)/C(=C/c3cn(C)c4ccccc34)C2=O)cc1	145
CC(c1ccccc1)N1C(=O)C(=Cc2c(NCC3CCCO3)nc3ccccn3c2=O)SC1=S (stereo not drawn)	-14.7
COc1cc(/C=C/c2cc(C(F)(F)F)[nH]c(=O)n2)ccc1O	44.6
CCOC(=O)c1c(NC(=O)c2ccc(Cl)cc2Cl)sc(C(N)=O)c1C	88.7
COc1ccc(Br)cc1/C=C/C(=O)Nc1nc2ccc(C)cc2s1	-22.6
CCc1ccc(/C=C2/C(=O)NC(=O)N2C(C)=O)cc1	13.8
CCOc1ccc(N2C(=O)NC(=O)/C(=C\c3ccc(-c4ccc([N+](=O)[O-])cc4OC)o3)C2=O)cc1	23
CCCCS(=O)CC(O)COC(C)C (stereo not drawn)	-1.5
CC(C)N(Cc1ccccc1)S(=O)(=O)c1ccc(F)cc1	12.3
COC(=O)C1=C(C)N=c2s/c(=C\c3ccc(Cl)cc3)c(=O)n2C1c1ccc(OC)c(OC)c1 (stereo not drawn)	9.9
Cc1cc(C=C2C(=O)NC(=O)NC2=O)c(C)n1-c1ccc(F)cc1	4.7
Clc1ccc2nc(N/N=C/c3ccc4c(c3)OCO4)nc(-c3ccccc3)c2c1	83.7

Structure (SMILES)	displacement [%]
COc1ccc(N=Cc2c(O)n(-c3ccccc3)c(=O)[nH]c2=O)cc1Cl	113
Cc1ccc(C(=O)N2CCC(C(N)=O)CC2)cc1[N+](=O)[O-]	-0.2
COC(=O)c1ccccc1NC(=O)c1cnn2c(C(F)(F)F)cc(-c3ccccc3)nc12	11.9
COc1ccc(Cl)cc1N=CC1=C(O)CC(C)(C)CC1=O	3.1
Cc1ccc(/C=C(\C#N)c2nc(-c3ccc(C)c(C)c3)cs2)o1	-25.1
COc1ccc(-c2ccc(/C=C3/C(=O)NC(=O)N(c4ccc(C)cc4)C3=O)o2)c([N+](=O)[O-])c1	83.5
C#CCn1cc(/C=C2\C(=O)NC(=O)N(c3ccc(C)cc3)C2=O)c2ccccc21	66.4
C/C(=N/NC(=O)COc1cccc(Cl)c1)c1ccccc1O	9.1
COc1ccc(/C=C/C(=O)NC(=S)Nc2ccc(I)cc2)cc1	14.3
Cc1ccc(OCCCN2CCN(C)CC2)c(C(C)(C)C)c1	-8
CC(=O)Oc1ccccc1/C=C1\C=C(c2ccc(C)cc2)OC1=O	-0.2
Cc1cccc(-n2c(C)cc(C=C3C(=O)c4ccccc4C3=O)c2C)c1	138
CC(Oc1ccc(/C=C2/SC(=S)N(Cc3ccccc3)C2=O)cc1)c1ccccc1 (stereo not drawn)	123
Cc1cc2nc(-c3ccc(NC(=O)COc4ccccc4[N+](=O)[O-])cc3)oc2cc1C	-0.7
Cc1cc(N2C(=O)NC(=O)/C(=C\c3ccc(N4CCCCC4)o3)C2=O)ccc1Br	55.5
Cc1ccc(-n2c(C)cc(/C=C3\NC(=O)NC3=O)c2C)cc1C	11.1
O=C(N/N=C/c1cccnc1)/C(=C\c1cccs1)NC(=O)c1ccccc1	-9.3
CSc1ccc(/C=N/NC(=O)c2cc(C)[nH]n2)cc1	3.8
NC(=O)c1c(NC(=O)c2ccco2)sc2c1CCC2	4.5
CCOC(=O)C1=C(C)N=c2s/c(=C\c3ccc4c(c3)OCO4)c(=O)n2C1c1ccc2c(c1)OCO2 (stereo not drawn)	3.5
CCCCN(CC)c1cnn(-c2ccccc2)c(=O)c1N	10.6
COc1ccc(C(=O)Nc2sc(Cc3ccccc3)c(C)c2C(N)=O)cc1	-16.5
CCN1C(=O)/C(=C\c2ccccc2)C(C(=O)OC)=C1C	-23.3

Structure (SMILES)	displacement [%]
O=C1C2C(c3ccc(Cl)cc3)OC3(C(=O)c4ccccc4C3=O)C2C(=O)N1c1ccc(F)c([N+](=O)[O-])c1 (stereo not drawn)	5.6
COc1cc(/C=C2\SC(=S)N(NC(=O)c3ccccc3Br)C2=O)ccc1O	-21.3
O=C(N/N=C/c1cccc([N+](=O)[O-])c1)C1CC(=O)N(c2ccc(F)cc2)C1 (stereo not drawn)	-10.4
Cc1cccc(NC(=O)c2ccc(-c3ccc(C)c(Cl)c3)o2)c1	69.8
COc1cc(/C=C2/C(=O)NC(=O)N(c3ccccc3C)C2=O)ccc1OCCOc1ccccc1	69.3
CCOc1ccc(N(CC(=O)Nc2cccc3cccnc23)S(=O)(=O)c2ccccc2)cc1	-39.5
O=C1CC(c2ccccc2)CC(O)=C1C=Nc1ccc(F)cc1 (stereo not drawn)	-1.2
O=C(NCCCn1ccnc1)c1ccccc1Br	-8.7
COC(=O)C1=C(C)N(c2ccccc2)/C(=C\c2ccc(OCC(=O)Nc3ccccc3OC)cc2)C1=O	55.5
CCN(CC)CCCCOc1ccc(Cl)c(C)c1	-10.7
CCOC(=O)C1=CN(c2ccc(F)cc2)C=C(C(=O)OCC)C1c1cc(OC)c(OC)c(OC)c1	-2.3
CC(=O)NC(NC(C)=O)c1ccc(F)cc1	-2.4
COc1cc(/C=C2\N=C(c3ccccc3)OC2=O)cc(Br)c1OCc1c(C)no[n+]1[O-]	-1.1
O=C(NC1=Nc2cccc3cccc1c23)c1cccc(C(F)(F)F)c1	62.1
COc1ccccc1OCCNC(=O)c1ccc(Br)cc1	-19.3
COc1ccc(C(=O)N2CCN(c3cccc(C)c3C)CC2)c(OC)c1	-4.4
Nc1ccc2c(c1)C(=O)c1ccccc1C2=O	6.9
COc1ccc(C2=C/C(=C\c3cccc(OC(C)=O)c3)C(=O)O2)cc1	25.4
COc1cc(/C=C/C(=O)c2ccc(C)cc2)cc(OC)c1OC	1.6
O=C1C2C3C=CC(O3)C2C(=O)N1c1ccccc1I (stereo not drawn)	17.8
C=CCN1C(=O)/C(=C/c2ccccc2OCc2ccccc2Cl)SC1=S	11.6
COc1ccc(OC)c(CN2CCN(S(C)(=O)=O)CC2)c1	-14

From PubChem BioAssay AID1240 (Sanford-Burnham Center for Chemical Genomics, 2008)
